Test results as given in PubChem BioAssay (Tox21).
Results filed as inconclusive are left out. Unmarked numbers belong to inactive results. The source made the active and inactive calls. Calls come from the whole dose curve.

Biological target: Acetylcholinesterase (Homo sapiens) (UniProt P22303)
Assay: Acetylcholinesterase (AChE) small molecule antagonists: colormetric cell-based qHTS assay (AID 1347395); note: nearly all actives have a fitted effect of over 30% in size
Details: SH-SY5Y cells AChE activity, colorimetric (Ellman); series mostly up to 115 µM; activity, negative = inhibition: at the top concentration
How it was run: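 Quantitative HTS in attached SH-SY5Y cells: 30 min compound exposure, then 90 min with acetylthiocholine and DTNB at 37 C; colour from thiocholine reports AChE activity.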
% is set by controls: 0 for no effect and ±100 for the full control effect; potency is the fitted concentration of half-maximal effect.

Sequence of Acetylcholinesterase (Homo sapiens) (P22303 whole entry, looked up): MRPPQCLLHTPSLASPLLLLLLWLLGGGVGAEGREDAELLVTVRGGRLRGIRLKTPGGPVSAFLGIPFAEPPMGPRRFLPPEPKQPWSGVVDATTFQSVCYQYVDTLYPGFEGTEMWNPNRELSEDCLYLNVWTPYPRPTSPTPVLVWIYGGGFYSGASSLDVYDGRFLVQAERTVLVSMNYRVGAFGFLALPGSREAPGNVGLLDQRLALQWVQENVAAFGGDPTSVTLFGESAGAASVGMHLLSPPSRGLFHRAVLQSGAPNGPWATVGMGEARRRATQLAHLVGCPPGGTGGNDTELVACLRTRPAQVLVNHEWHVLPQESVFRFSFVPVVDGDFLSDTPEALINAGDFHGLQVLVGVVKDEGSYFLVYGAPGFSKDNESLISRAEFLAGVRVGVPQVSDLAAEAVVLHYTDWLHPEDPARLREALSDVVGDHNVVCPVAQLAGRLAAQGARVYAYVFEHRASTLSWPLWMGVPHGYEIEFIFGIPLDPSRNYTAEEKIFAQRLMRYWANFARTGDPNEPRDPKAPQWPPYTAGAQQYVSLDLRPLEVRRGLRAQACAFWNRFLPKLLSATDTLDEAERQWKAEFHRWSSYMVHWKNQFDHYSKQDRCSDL

Compound	activity, negative = inhibition	Potency
COCC(=O)N(c1c(C)cccc1C)N1CCOC1=O	4.37%	
CCCCOC(=O)[C@@H](C)Oc1ccc(Oc2ccc(C#N)cc2F)cc1	1.57%	
OCCBr	-0.511%	
O=NN1CCCCC1	4.66%	
CNC(=O)Oc1ccccc1C1OCCO1	3.05%	
Cc1nnc2n1-c1sc(CCC(=O)N3CCOCC3)cc1C(c1ccccc1Cl)=NC2	1.5% [at 52.9 µM]	
OC(Cn1cncn1)(c1ccc(F)cc1)c1ccccc1F (stereo not given)	0.464%	
CC(C(=O)c1ccccc1)N(C)C (stereo not given)	4.49% [at 52.9 µM]	
O=[N+]([O-])c1cccc2cccnc12	-13.1%	
CC1=NNC(=O)N(/N=C/c2cccnc2)C1	-8.33%	
O=[N+]([O-])c1cc(Cl)c(Cl)c(Cl)c1	0.329%	
C[C@]1(O)CC[C@H]2[C@@H]3CCC4=CC(=O)CC[C@]4(C)[C@@]3(F)[C@@H](O)C[C@@]21C	1.84%	
c1ccc(N2CCNCC2)cc1	2.32% [at 52.9 µM]	
ClC(Cl)Br	-3.17%	
OCCSCSCCO	-4.63%	
CCC(C)(C)c1cc(-n2nc3ccccc3n2)c(O)c(C(C)(C)CC)c1	-0.158%	
CCCCc1ccc(O)cc1	0.869%	
O=C1CN2CCOC2(c2ccccc2Cl)c2cc(Cl)ccc2N1 (stereo not given)	0.881% [at 52.9 µM]	

Compound	activity, negative = inhibition	Potency
CC(=O)CCc1ccc2c(c1)OCO2	-0.304%	
O=C(O)c1cccc(Cl)c1	0.419%	
c1cc[c]([Hg][c]2ccccc2)cc1	-2%	
[Cl][Sn]([Cl])([Cl])[Cl]	-2.27%	
CCCSC(=O)Cl	-8.03%	
CNC(=O)O/N=C(\C)SC		1.59 µM (active)
Cc1nc(N)nc(N)n1	-17.7%	
CC(COc1ccc(Oc2ccccc2)cc1)Oc1ccccn1 (stereo not given)	1.77%	
ClCC(Cl)Cl		36.8 µM (active)
CC(Oc1ccc(Oc2ncc(C(F)(F)F)cc2Cl)cc1)C(=O)O (stereo not given)	0.105%	
N#CCBr	0.51%	
CS(=O)(=O)c1cc(C(F)(F)F)ccc1C(=O)c1cnoc1C1CC1	-3.46%	
CSc1nc(N=[N+]=[N-])nc(NC(C)C)n1	-6.68%	
CCc1cc2c(s1)-n1c(C)nnc1CN=C2c1ccccc1Cl	-4.32% [at 52.9 µM]	
CCCCOC(=O)c1ccccc1N	-5.12%	
O=[N+]([O-])c1ccc2c3c(cccc13)CC2	-14.8%	
CC(Cl)(Cl)[N+](=O)[O-]	0.205%	
